Among the data in PubChem BioAssay (NCATS) are outcome, Potency and max response values, retold here.

A number with no mark means an inactive call. Inconclusive results are not listed. A structure can be active in one record and inactive in another. Calls of active or inactive are those of the source. Unless noted, calls come from the whole dose curve; as a rule, active = well fitted curve in the direction sought with a large enough effect; inconclusive = small, poorly fitted or top-dose-only effect, or another doubt; inactive = no such curve, though single readings can be large; an effect the other way counts as inactive or inconclusive.

Test [1] in a line: Confirmation and Secondary Assay for Modulators of Hemoglobin Beta Chain Splicing at IVS2 705 locus (AID 930).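 Note: HeLa cells stably expressing the EGFP-705 splicing reporter; GFP fluorescence per well restored by corrected splicing of the IVS2-705 intron in EGFP; % of control where 0% means no effect.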 The settings on record: HeLa EGFP-705 splicing reporter, GFP fluorescence, 48 h; series mostly up to 46.1 µM. The gist of the method:
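Secondary splice-site specificity test uses HeLa expressing CMV-driven EGFP interrupted by IVS2-705; cells were treated 2 days at 37C with 500 nM antisense PNA as positive control.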

Test [2] concerns the target Rap guanine nucleotide exchange factor 3 (Homo sapiens) (UniProt O95398). The test can be described thus: Confirmatory qHTS for agonist of cAMP-regulated guanine nucleotide exchange factor 3 (EPAC1) (AID 1645881).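 Note: EPAC1 catalysed release of BODIPY-GDP from Rap1B seen as fluorescence loss; nearly all actives have a fitted effect of over 75% in size.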 To be noted: EPAC1 Rap1B BODIPY-GDP exchange fluorescence, 100% = cAMP control response; series mostly up to 154 µM. Background: In qHTS, concentration-response curves come from the screen itself.

The target of test [3] is Rap guanine nucleotide exchange factor 4 (Homo sapiens) (UniProt Q8WZA2). The test can be described thus: Confirmatory qHTS for agonist of cAMP-regulated guanine nucleotide exchange factor 4 (EPAC2) (AID 1645884).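 Note: nucleotide exchange releases bodipy-GDP from Rap1 and this lowers its fluorescence; % is set by controls: 0 for no effect and ±100 for the full control effect; nearly all actives have a fitted effect of over 65% in size.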 To be noted: EPAC2 GEF activity, Rap1B-BODIPY-GDP fluorescence, percent relative to cAMP agonist control; series mostly up to 154 µM.
Rap guanine nucleotide exchange factor 4 (Homo sapiens), sequence (Q8WZA2 whole entry, looked up): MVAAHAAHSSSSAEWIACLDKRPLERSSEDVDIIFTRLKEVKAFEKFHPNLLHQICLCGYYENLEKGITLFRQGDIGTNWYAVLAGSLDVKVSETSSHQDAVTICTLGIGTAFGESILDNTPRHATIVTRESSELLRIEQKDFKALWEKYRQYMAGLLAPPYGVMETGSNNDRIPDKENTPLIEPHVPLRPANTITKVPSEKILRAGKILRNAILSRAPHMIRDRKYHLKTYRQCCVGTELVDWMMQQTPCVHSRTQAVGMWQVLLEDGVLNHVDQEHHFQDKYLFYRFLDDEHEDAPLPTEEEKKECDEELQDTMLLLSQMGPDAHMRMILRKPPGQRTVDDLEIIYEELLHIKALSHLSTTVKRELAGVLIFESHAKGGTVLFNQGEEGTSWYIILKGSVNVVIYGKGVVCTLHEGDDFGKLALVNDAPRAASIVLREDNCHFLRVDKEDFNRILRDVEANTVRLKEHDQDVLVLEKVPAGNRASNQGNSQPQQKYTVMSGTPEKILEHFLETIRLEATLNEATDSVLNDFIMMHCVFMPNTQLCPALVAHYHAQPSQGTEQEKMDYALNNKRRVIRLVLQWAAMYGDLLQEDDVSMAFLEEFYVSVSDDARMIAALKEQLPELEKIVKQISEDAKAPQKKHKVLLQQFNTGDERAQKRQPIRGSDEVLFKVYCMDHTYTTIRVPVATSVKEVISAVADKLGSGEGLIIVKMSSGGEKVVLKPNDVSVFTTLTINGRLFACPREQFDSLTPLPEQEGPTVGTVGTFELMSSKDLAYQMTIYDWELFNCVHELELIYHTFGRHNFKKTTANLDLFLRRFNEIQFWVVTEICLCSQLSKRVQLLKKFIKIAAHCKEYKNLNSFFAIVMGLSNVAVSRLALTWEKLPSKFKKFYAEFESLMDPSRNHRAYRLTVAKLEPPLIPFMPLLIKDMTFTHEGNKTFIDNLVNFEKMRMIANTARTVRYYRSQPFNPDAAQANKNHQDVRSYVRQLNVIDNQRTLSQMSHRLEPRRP
Test [4] addresses Rap guanine nucleotide exchange factor 3 (Homo sapiens) (UniProt O95398). Briefly: Confirmatory qHTS for antagonist of cAMP-regulated guanine nucleotide exchange factor 3 (EPAC1) (AID 1645880).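 Note: plate controls were DMSO only for no effect and full effect of the ATA control for full effect; nearly all actives have a fitted effect of over 55% in size.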 The settings on record: EPAC1 Rap1B-BODIPY-GDP exchange, fluorescence; series mostly up to 115 µM. The gist of the method: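 Released BODIPY-GDP fluoresces less than Rap1-bound BODIPY-GDP; the signal is followed at 480/540 nm at 5-min intervals over 30 min, after 5 min at room temperature. Reactions contain 100 nM EPAC1, 250 nM RAP1B-BODIPY-GDP and 50 uM GDP; results are normalized to ATA and DMSO.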

The nature of test [5]: qHTS assay for cell viability of HEK293 cells (AID 743288). For max response: % is set by controls: 0 for no effect and ±100 for the full control effect. Note: nearly all actives have a fitted effect of over 50% in size. Note: potency is the fitted concentration of half-maximal effect. To be noted: ATP luminescence (CellTiter-Glo), 18 h; max response: hits give low values. The gist of the method:
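Steps: plate 2,000 parental HEK293 cells per well; incubate ≥5 h, 37 C; add compounds in DMSO; incubate 18 h, 37 C; add CellTiter-Glo; wait 30 min at room temperature; read luminescence.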

In test [6] the target is ATP-dependent 6-phosphofructokinase (Trypanosoma brucei brucei) (UniProt O15648). The test can be described thus: qHTS Assay to Find Inhibitors of T. brucei phosphofructokinase: hit validation (AID 492961).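 Note: luminescence reports ADP formed as PFK phosphorylates fructose-6-phosphate with ATP; % is set by controls: 0 for no effect and ±100 for the full control effect.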 To be noted: T. brucei PFK, ADP-Glo luminescence; series mostly up to 51.4 µM. The gist of the method: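 ADP-Glo luminescence read-out of ADP formed by 1.25 nM PFK from 0.1 mM ATP and 0.5 mM F6P (TEA pH 8.0, 45 min, RT). Compounds titrated; activity normalized to no-enzyme and full-enzyme controls.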
ATP-dependent 6-phosphofructokinase (Trypanosoma brucei brucei), sequence (O15648 whole entry, looked up): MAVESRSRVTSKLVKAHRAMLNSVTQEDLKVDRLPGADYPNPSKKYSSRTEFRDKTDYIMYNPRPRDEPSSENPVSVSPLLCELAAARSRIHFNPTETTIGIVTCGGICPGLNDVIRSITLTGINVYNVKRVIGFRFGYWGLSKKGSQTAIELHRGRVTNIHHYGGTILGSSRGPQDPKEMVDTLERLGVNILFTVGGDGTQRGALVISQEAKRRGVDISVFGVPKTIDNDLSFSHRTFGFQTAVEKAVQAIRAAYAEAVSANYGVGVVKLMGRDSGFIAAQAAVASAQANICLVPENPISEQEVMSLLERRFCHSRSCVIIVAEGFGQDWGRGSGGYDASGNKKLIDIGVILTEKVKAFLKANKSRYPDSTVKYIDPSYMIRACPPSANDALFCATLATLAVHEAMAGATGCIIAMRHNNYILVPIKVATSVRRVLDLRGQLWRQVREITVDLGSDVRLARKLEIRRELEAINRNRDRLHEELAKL

A short description of test [7]: S16 Schwann cell PMP22 intronic element firefly luciferase assay (AID 624032). Note: nearly all actives have a fitted effect of over 30% in size. Note: potency is the fitted concentration of half-maximal effect. To be noted: S16 rat Schwann cells, PMP22 element FLuc, 24 h; series mostly up to 57.5 µM. The gist of the method: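 Luciferase reporter of PMP22 intronic-element expression in stably transfected S16 rat Schwann cells, read by ONE-Glo luminescence after 24 h compound exposure at 37 C. Activity scaled between DMSO (0%) and positive-control PTC124; concentration-effect curves quality-classified.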

Test [8] can be described thus: S16 Schwann cell PMP22 intronic element beta-lactamase assay (AID 624044; calls by dose curve;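 note: 0% = DMSO and -100% = potassium clavulanate positive control; nearly all actives have a fitted effect of over 15% in size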). To be noted: S16 rat Schwann cells, PMP22 element beta-lactamase FRET, 24 h; series mostly up to 38.3 µM. An outline of the steps:
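Beta-lactamase reporter under a PMP22 intronic regulatory element in stable S16 rat Schwann cells; 24 h compound exposure. 460 nm blue signal normalized between DMSO (0%) and potassium clavulanate, with 535 nm FRET tracking viability; curves classed by r2 and response.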

In test [9] the test system is AA1029. Briefly: qHTS profiling for inhibitors of Plasmodium falciparum proliferation (AID 504749). Note: nearly all actives have a fitted effect of over 60% in size. Note: potency is the fitted concentration of half-maximal effect. To be noted: P. falciparum in erythrocytes, SYBR Green DNA, 72 h; series mostly up to 28.7 µM. An outline of the steps: (§1)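 SYBR Green fluorescence of parasite DNA, read after lysis and overnight dark incubation, measured growth over 72 h in erythrocyte culture at 0.3% parasitemia and 2.5% hematocrit. Data normalised to DMSO and 0.29 uM artemisinin, with plate-drift correction.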

Test [10] has as its system CP215. Described as above. To be noted: P. falciparum in erythrocytes, SYBR Green DNA, 72 h; series mostly up to 28.7 µM. The gist of the method: as §1
For test [11], the system named is CP217. The test is described as above. The settings on record: P. falciparum in erythrocytes, SYBR Green DNA, 72 h; series mostly up to 28.7 µM. An outline of the steps: as §1
Test [12] has as its system CP250. Described as above. To be noted: P. falciparum in erythrocytes, SYBR Green DNA, 72 h; series mostly up to 28.7 µM. The gist of the method: as §1
In test [13] the test system is CP252. The description is as above. To be noted: P. falciparum in erythrocytes, SYBR Green DNA, 72 h; series mostly up to 28.7 µM. An outline of the steps:
as §1

The subject of test [14] is CP256. The test is described as above. To be noted: P. falciparum in erythrocytes, SYBR Green DNA, 72 h; series mostly up to 28.7 µM. The gist of the method:
as §1

The test system of test [15] is CP260. The test is described as above. To be noted: P. falciparum in erythrocytes, SYBR Green DNA, 72 h; series mostly up to 28.7 µM. An outline of the steps: as §1
In test [16] the test system is CP315. The description is as above. The settings on record: P. falciparum in erythrocytes, SYBR Green DNA, 72 h; series mostly up to 28.7 µM. The gist of the method: as §1
In test [17] the test system is FAB9. The description is as above. To be noted: P. falciparum in erythrocytes, SYBR Green DNA, 72 h; series mostly up to 28.7 µM. The gist of the method:
as §1

Test [18] has as its system JCK. Described as above. To be noted: P. falciparum in erythrocytes, SYBR Green DNA, 72 h; series mostly up to 28.7 µM. The gist of the method:
as §1

For test [19], the system named is N140. The description is as above. The settings on record: P. falciparum in erythrocytes, SYBR Green DNA, 72 h; series mostly up to 28.7 µM. The gist of the method: as §1
Test [20] concerns TAB165. The description is as above. To be noted: P. falciparum in erythrocytes, SYBR Green DNA, 72 h; series mostly up to 28.7 µM. An outline of the steps:
as §1

Rap guanine nucleotide exchange factor 3 (Homo sapiens), sequence (O95398 whole entry, looked up): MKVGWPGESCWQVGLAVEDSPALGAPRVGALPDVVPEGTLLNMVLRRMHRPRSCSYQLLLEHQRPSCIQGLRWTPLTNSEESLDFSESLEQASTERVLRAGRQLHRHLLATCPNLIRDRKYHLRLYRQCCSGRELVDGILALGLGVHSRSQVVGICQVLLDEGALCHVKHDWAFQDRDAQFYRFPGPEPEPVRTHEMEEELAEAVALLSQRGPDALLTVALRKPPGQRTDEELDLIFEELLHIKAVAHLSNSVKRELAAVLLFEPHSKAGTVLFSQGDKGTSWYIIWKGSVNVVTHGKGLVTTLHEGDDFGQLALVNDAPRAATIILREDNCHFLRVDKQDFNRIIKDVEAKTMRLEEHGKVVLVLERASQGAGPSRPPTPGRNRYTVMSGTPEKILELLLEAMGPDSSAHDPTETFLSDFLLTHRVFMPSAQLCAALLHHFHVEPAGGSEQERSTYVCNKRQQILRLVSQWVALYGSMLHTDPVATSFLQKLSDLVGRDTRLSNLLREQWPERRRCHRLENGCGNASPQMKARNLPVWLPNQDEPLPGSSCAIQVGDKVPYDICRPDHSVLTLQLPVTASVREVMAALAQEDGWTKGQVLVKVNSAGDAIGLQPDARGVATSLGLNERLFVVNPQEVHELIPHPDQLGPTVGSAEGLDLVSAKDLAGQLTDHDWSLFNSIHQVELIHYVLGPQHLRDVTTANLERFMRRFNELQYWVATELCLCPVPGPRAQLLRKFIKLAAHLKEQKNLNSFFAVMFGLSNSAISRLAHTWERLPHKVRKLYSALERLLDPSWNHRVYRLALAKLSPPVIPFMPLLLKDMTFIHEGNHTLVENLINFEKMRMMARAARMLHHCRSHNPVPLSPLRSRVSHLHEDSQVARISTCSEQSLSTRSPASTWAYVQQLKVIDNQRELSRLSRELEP

As to `c1cncc(C2CCCCN2)c1` (configuration not stated), in test [1], the molecule was called inactive.
In the case of `C=C(C)CN1CC[C@@]23c4c5ccc(O)c4O[C@H]2c2[nH]c4ccccc4c2C[C@]3(O)[C@@H]1C5`, the result in [2] and in test [3] was inactive.
Turning to `Cc1ccc(C[N+](C)(C)C)o1`, the call in test [1] was inactive.
On to `O=C1CS[C@@H](c2ccccc2Cl)c2cc(Cl)ccc2N1`, for which, in [4], the Potency entry is “inactive”.
Consider `CCCn1c(C)c(C(=O)c2cccc3ccccc23)c2ccccc21`, for which, in test [4], the Potency entry is “inactive”. In addition, the outcome in [2] and in test [3] was inactive.
On to `CN1Cc2ccccc2[C@@H]2c3cccc4[nH]cc(c34)C[C@H]21`, for which, in test [4], the Potency result is “inactive”. The call in [2] and in [3] was inactive.
With `CC(C)(c1ccc(OCC2CO2)cc1)c1ccc(OCC2CO2)cc1` (configuration not stated), in test [5], the Potency was 70.8 µM (active) and the max response was -24%.
In the case of `CCN1C[C@]2(COC)[C@H](O)C[C@H](OC)[C@]34C1C([C@H](OC)[C@H]23)[C@]1(OC(C)=O)C2[C@@H](OC(=O)c3ccccc3)C(O)(C[C@H]24)[C@@H](OC)[C@@H]1O`, the Potency result in test [6], in test [7], in test [8], in test [9], in test [10] and in test [11] was “inactive” each time. For the same molecule, the Potency entry in test [12], in test [13], in test [14], in [15], in test [16] and in test [17] was “inactive” each time. The Potency entry in test [18], in test [19] and in [20] was “inactive” each time.
Regarding `Cc1ccc2cc3c(ccc4ccccc43)c3c2c1CC3`, in test [5], the max response was -7.81%.
Take `O=C(O)c1ccccc1-c1c2cc(Br)c(=O)cc-2oc2[c]([Hg])c(O)c(Br)cc12`: the call in test [1] was inactive. Also, the Potency result in test [7], in test [8], in test [9], in test [10], in [11] and in test [12] was “inactive” each time. Besides, the Potency entry in [13], in test [14], in test [15], in test [16], in test [17] and in [18] was “inactive” each time. The Potency entry in [19] and in test [20] was “inactive” each time.
As for `CC(C)[C@@]1(NC(=O)[C@H]2CC3c4cccc5[nH]cc(c45)C[C@H]3N(C)C2)O[C@@]2(O)C3CCCN3C(=O)[C@@H](Cc3ccccc3)N2C1=O` (some centres not stated), the Potency result in test [6] and in test [8] was “inactive” each time. For the same molecule, the Potency in test [7] was 5.1 µM (active); in test [9], 3.16 µM (active); in test [10], 5.36 µM (active); in test [11], 3.98 µM (active); in test [12] it was 12.6 µM (active); in [13], 3.98 µM (active). For the same molecule, the Potency in test [14] is 7.94 µM (active); in [15], 3.16 µM (active); in test [16] it was 9.53 µM (active); in test [18], 7.94 µM (active); in [19], 0.447 µM (active); in test [20], 0.562 µM (active).
As to `CCN(CC)CCO[C@H]1CC[C@@]2(C)C(=CC[C@@H]3[C@H]2CC[C@]2(C)C(=O)CC[C@H]32)C1`, the Potency entry in [6], in test [8], in test [9], in test [10], in test [11] and in [13] was “inactive” each time. In addition, the Potency result in test [14], in test [15], in test [16], in test [17], in test [18] and in [19] was “inactive” in each case. In addition, the Potency result in test [20] was “inactive”. Further, in [7], the Potency is 9.07 µM (active).
